# Measurements reported in PubChem BioAssay.
# Activity calls are given as the source filed them.
# Experiments:
# [1] = anti-His antibody binders, primary screen, artefact control for SMM control protein annotation, biochemical, small-molecule microarray, 635 nm fluorescence (AID 1128); settings: anti-His Alexa647 antibody binding, higher = more signal;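 note: score merges feature fluorescence with signal-to-noise for each printed compound spot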
# [2] = system: Human papillomavirus type 1a E7 protein (residues 1-88); assay: HPV1a E7 small-molecule binders, primary screen, biochemical, small-molecule microarray, residues 1-88, 635 nm (AID 1129); settings: small-molecule microarray binding, fluorescence 635 nm; higher = more signal
# [3] = biological target: Focal adhesion kinase 1 (Homo sapiens) (UniProt Q05397); assay: small-molecule microarray binders of FAK, primary screen, biochemical, 635/667 nm fluorescence, BSA, DTT (AID 1130); settings: PTK2 binding, 635 nm fluorescence, higher = more signal;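 note: composite of spot emission at 667 nm and signal to noise over triplicate slides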
# Sequence of Focal adhesion kinase 1 (Homo sapiens) (Q05397 whole entry, looked up): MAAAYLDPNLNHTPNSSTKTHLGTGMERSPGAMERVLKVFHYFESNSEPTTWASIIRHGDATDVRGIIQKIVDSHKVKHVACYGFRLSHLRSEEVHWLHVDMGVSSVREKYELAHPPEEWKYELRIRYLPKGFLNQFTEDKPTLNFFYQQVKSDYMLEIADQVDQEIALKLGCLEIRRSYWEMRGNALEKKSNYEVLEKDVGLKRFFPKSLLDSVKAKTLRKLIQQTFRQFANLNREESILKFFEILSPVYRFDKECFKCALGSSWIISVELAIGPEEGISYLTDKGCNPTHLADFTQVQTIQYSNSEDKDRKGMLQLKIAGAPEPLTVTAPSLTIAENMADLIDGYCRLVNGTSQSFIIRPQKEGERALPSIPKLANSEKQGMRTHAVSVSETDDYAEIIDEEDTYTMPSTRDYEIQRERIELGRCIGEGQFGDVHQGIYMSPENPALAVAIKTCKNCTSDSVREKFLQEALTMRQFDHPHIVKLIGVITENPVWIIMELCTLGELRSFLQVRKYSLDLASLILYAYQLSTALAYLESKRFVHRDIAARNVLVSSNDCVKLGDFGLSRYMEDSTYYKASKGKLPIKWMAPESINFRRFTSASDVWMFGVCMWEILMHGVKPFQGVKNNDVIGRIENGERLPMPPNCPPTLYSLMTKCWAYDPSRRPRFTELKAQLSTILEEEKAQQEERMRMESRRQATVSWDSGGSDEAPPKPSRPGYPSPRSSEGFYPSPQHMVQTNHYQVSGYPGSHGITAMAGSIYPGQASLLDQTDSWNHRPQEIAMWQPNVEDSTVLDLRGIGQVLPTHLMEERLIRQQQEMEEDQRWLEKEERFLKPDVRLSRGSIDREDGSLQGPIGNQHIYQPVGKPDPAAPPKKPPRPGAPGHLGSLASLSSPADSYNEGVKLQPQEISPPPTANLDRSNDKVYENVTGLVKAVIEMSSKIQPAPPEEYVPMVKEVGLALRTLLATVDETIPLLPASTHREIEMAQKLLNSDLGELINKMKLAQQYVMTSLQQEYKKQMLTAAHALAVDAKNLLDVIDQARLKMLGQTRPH
# [4] = system: Fibrinogen (Alexa647-labelled); assay: fibrinogen binders on compound microarrays, profiling panel, artefact control for SMM control-protein annotation, biochemical, small-molecule microarray, 635/667 nm fluorescence (AID 1131); settings: fibrinogen-A647 binding fluorescence, higher = more signal;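 note: z-score merges 667 nm fluorescence with per-spot signal-to-noise over triplicate slides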
# [5] = biological target: Follistatin (Homo sapiens) (UniProt P19883); assay: follistatin binders on small-molecule microarrays, primary screen, biochemical, small-molecule microarray, 635/667 nm fluorescence (AID 1132); settings: FST binding, 635 nm fluorescence, higher = more signal
# Sequence of Follistatin (Homo sapiens) (P19883 whole entry, looked up): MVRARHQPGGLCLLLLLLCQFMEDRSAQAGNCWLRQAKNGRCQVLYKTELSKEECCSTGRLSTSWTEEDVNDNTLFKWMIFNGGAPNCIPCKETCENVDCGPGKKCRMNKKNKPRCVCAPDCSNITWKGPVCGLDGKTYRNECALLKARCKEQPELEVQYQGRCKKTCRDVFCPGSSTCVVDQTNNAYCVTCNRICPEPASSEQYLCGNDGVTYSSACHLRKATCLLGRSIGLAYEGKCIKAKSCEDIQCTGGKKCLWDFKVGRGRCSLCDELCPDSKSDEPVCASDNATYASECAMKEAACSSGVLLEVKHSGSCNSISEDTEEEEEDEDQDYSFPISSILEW
# [6] = biological target: Fibroblast growth factor 2 (Homo sapiens) (UniProt P09038); assay: FGF2 binders on small-molecule microarrays, primary screen, biochemical, small-molecule microarray, 635/667 nm fluorescence (AID 1133); settings: small-molecule microarray binding, FGF2, fluorescence 635/667; higher = more signal
# Sequence of Fibroblast growth factor 2 (Homo sapiens) (P09038 whole entry, looked up): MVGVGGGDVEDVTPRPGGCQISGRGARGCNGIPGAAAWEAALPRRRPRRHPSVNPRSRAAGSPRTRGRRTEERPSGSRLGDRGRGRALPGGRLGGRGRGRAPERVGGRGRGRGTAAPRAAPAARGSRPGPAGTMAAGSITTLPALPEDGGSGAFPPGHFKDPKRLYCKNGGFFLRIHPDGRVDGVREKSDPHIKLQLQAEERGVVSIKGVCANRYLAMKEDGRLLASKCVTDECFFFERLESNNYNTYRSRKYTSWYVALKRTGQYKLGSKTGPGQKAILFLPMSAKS
# [7] = mitochondrial membrane potential change in A549 cells, profiling panel, cell-based, JC-1 fluorescence, basal, 24 h, 100 nL (AID 1138); settings: higher = more signal;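 note: A549 lung adenocarcinoma cells under basal conditions with no added stimulus; test concentration not given here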
# [8] = system: Lefty1; assay: Lefty1 binders on small-molecule microarrays, primary screen, biochemical, small-molecule microarray, 635/667 nm fluorescence (AID 1139); settings: small-molecule microarray binding, fluorescence 635/667; higher = more signal
# [9] = system: wheat germ agglutinin (Triticum aestivum), Alexa647-labelled; assay: wheat germ agglutinin binders on compound microarrays, profiling panel, artefact control for SMM control-protein annotation, biochemical, small-molecule microarray, 635/667 nm fluorescence (AID 1140); settings: WGA-A647 binding, 635 nm fluorescence, higher = more signal;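 note: score merges 667 nm feature emission with signal to noise over triplicate slides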
# [10] = biological target: Luciferin 4-monooxygenase (Photinus pyralis) (UniProt P08659); assay: firefly luciferase enzyme inhibitors, primary screen, biochemical, luminescence, purified enzyme, 2006 set (AID 1141); settings: SteadyGlo luminescence, 30 min, higher = more signal, called active from +8 up or from −8 down;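 note: cell-free assay with purified firefly luciferase at 100 ng per well in PBS; test concentration not given here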
# Sequence of Luciferin 4-monooxygenase (Photinus pyralis) (P08659 whole entry, looked up): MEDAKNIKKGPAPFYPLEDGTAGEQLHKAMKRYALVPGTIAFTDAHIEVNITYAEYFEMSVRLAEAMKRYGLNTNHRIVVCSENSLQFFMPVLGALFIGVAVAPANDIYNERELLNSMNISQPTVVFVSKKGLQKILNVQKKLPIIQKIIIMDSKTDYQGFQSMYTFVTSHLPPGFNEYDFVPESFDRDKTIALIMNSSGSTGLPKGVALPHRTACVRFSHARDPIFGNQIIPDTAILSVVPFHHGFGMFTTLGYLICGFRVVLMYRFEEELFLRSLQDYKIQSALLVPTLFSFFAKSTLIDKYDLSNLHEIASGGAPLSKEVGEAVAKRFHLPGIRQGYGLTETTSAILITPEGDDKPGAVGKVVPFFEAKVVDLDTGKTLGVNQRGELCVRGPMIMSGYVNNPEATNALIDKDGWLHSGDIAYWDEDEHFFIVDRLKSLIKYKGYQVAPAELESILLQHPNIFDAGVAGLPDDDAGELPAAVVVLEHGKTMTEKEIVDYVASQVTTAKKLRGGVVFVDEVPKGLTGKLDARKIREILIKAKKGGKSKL
Compound,composite z-score [1],composite z-score [2],composite z-score [3],composite z-score [4],composite z-score [5],composite z-score [6],z-score [7],composite z-score [8],composite z-score [9],z-score [10]
Cc1cc(C)c(C(O)C2C=CC3C(=O)N(C)C(=O)C3N2Nc2ccccc2)c(C)c1 (stereo not given),1.83,0.496,0.471,0.992,0.72,-0.0568,0.362,-0.765,0.847,0.568 (inactive)
COc1ccc(C(O)C2C=CC3C(=O)NC(=O)C3N2Nc2ccccn2)cc1OCc1ccccc1 (stereo not given),0.834,0.502,-0.0511,0.816,-0.101,-1.37,1.73,-0.168,0.532,0.24 (inactive)
CC(C)C(=C=CC[C@H](O)c1ccccc1OCCO)C[C@H](O)c1ccccn1,1.93,0.958,0.344,0.207,0.476,0.857,0.453,0.649,1.33,-0.88 (inactive)
[N-]=[N+]=NCc1ccccc1C[C@]1(C(=O)O)N=C(c2ccc(OCCCO)cc2)O[C@H]1c1ccccc1CN=[N+]=[N-],1.25,1.03,0.378,1.02,0.879,0.157,0.0653,-0.8,1.08,-1.49 (inactive)
COCCCNC(=O)[C@@]1(c2ccc([N+](=O)[O-])cc2)CC(=O)N(CC23CC4CC(CC(C4)C2)C3)[C@@H]1c1ccc(CO)cc1,0.344,1.18,0.745,0.799,1.27,1.62,0.846,0.983,0.203,0.183 (inactive)
CCOC(=O)C[C@H]1[C@H](OC(=O)c2ccc(-c3ccccc3)cc2)[C@@H](NC(=O)c2ccc(-c3ccccc3)cc2)c2cc(OCCCO)ccc2N1C(=O)Cc1ccc(OC)cc1,0.296,0.226,0.315,0.656,0.13,-0.167,0.322,-0.245,-0.0591,0.735 (inactive)
O=C1C2C=CC(C(O)c3ccc(B(O)O)cc3)N(Nc3ccccc3)C2C(=O)N1c1ccccc1 (stereo not given),0.56,-0.935,1.44,-0.0877,0.0669,-0.581,-1.4,-0.698,-0.0504,-0.331 (inactive)
COC(=O)[C@@]1(Cc2ccccc2)[C@H]2c3cc(C(=O)N(C)C)n(Cc4cc(C)n(C)n4)c3C[C@H]2CN1C(=O)c1ccccc1,1.95,1.13,0.57,-0.103,0.229,-0.768,-0.127,-0.169,0.889,0.887 (inactive)
CC(C)CNC(=O)[C@@H]1c2ccccc2C(=O)N(Cc2cc(C(F)(F)F)cc(C(F)(F)F)c2)[C@H]1c1ccc(CO)cc1,-0.137,-0.569,0.093,-0.419,-0.137,-0.124,0.157,-0.851,0.204,-0.975 (inactive)
C[N+](C)(C)CCCCCCNC(=O)[C@H]1C[C@H]2C(=O)N3CCC[C@H]3C(=O)N2[C@H]1c1ccc(O)cc1,-0.167,0.0132,-0.166,-0.876,1.14,0.693,-1.39,1.12,-0.411,0.908 (inactive)
CC(=O)NCCCC[C@@H]1NC(=O)[C@@H]2C[C@H](C(=O)NCCCCN(C)C)[C@H](c3ccc(O)cc3)N2C1=O,0.231,-0.529,-0.2,-2.52,0.296,1.14,0.485,-0.0932,0.225,0.869 (inactive)
CCCCCN1CC=CC23O[C@@H]4/C=C\CCC(C)OC(=O)C4[C@H]2C(=O)N(CCCCCO)[C@@H]3C1=O (stereo not given in full),-0.0232,-0.413,-0.0791,-1.46,-0.35,0.517,-0.108,0.184,0.233,-2.73 (inactive)
CN(C)C(=O)[C@]1(CCC(=O)OC(C)(C)C)N=C(c2ccc(OCCCO)cc2)O[C@@H]1c1ccccc1N=[N+]=[N-],0.128,1.3,0.383,0.996,1.25,0.347,0.752,-0.037,1.15,-7.84 (inactive)
C=CC[C@@H](OC(=O)Nc1ccc(OC)cc1)c1ccc(O)c2ccccc12,0.235,1.17,2,0.656,1.39,1.94,-1.3,1.35,0.542,-6.72 (inactive)
CC(=CC1CCCCC1)[C@@H](NC(=O)c1ccc(C(F)(F)F)cc1)c1ccc(-c2ccccc2)cc1,-0.453,-0.753,-0.708,-0.134,-0.136,-0.58,-0.269,-0.795,0.165,1.25 (inactive)
COC(=O)c1ccc(C23CC2(C(NP(=O)(c2ccccc2)c2ccccc2)c2ccccc2)C3)cc1 (stereo not given),2.12,1.14,1.2,0.984,1.11,-0.575,2.44,-0.414,1.15,-5.98 (inactive)
